# Screens as filed in PubChem BioAssay.
# In the library only some 3.9% were active in any assay of this set; here they are far more common.
# TGFb inhibitor – qHTS for Inhibitors of TGF-b; Potency, µM (top dose mostly 46.1 µM), actives largely listed as inhibitors; AID 588855, 2011; 410,000 compounds, 1.2% hits; HepG2 CAGA-GFP TGF-b/SMAD3 reporter, GFP fluorescence, 18 h; TGF-beta stimulated, 500 pg/mL final; also: nearly all actives have a fitted effect of over 65% in size
#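 Per well, imaged GFP fluorescence of HEPG2 CAGA-GFP cells gives the signal; cells get compound, then TGF-beta (500 pg/mL final), 18 h at 37 degrees C; %Activity versus -TGF-beta and +DMSO controls.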
# S2 tox – Viability Counterscreen for Primary qHTS for Inhibitors of ATXN expression. S2 cells (HEK-293 line with an ATXN2-luciferase reporter) viability, CellTiter-Fluor protease fluorescence, 24 h. Potency, µM (doses to about 56.7 µM), usual class: cytotoxic. 400,000 compounds, 0.49% hits. AID 651635, 2014; also: nearly all actives have a fitted effect of over 40% in size
# HT1080 IDH1KD tx – qHTS for induction of synthetic lethality in tumor cells producing 2HG: qHTS for the HT-1080-IDH1KD cell line. HT-1080 IDH1 knockdown viability, ATP luminescence, 48 h. AID 686971, 2013. 360,000 compounds, 2% hits. Potency, µM (titrated, usually from 46.1 µM), usual class: cytotoxic
#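 HT-1080-IDH1KD cells (IDH1 knocked down), 750/well in RPMI with 5% FBS, treated with compound 48 h at 37 degrees C. Viability by CellTiter-Glo luminescence, normalised to DMSO and no-cell wells; concentration-response curves classed.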
# ATXN2 expr inh – Primary qHTS for Inhibitors of ATXN expression. AID 1745845, 2022. 360,000 compounds, 0.72% hits. HEK-293 ATXN2-luciferase reporter, luminescence, 24 h. Potency, µM (doses to about 57 µM), most hits filed as inhibitors; also: nearly all actives have a fitted effect of over 55% in size
#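 ATXN2-luciferase reporter cells (luciferase flanked by upstream and downstream ATXN2 gene portions) were treated 24 h at 37 °C with compounds at up to 57 uM. SteadyGlo luminescence gave expression; GF-AFC fluorescence gave viability.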
# HT1080NT lethal – qHTS for induction of synthetic lethality in tumor cells producing 2HG: qHTS for the HT-1080-NT fibrosarcoma cell line. Potency, µM (doses to about 46.1 µM), actives largely listed as cytotoxic. AID 686970, 2013. HT-1080-NT fibrosarcoma viability, CellTiter-Glo ATP luminescence, 48 h. 360,000 compounds, 1.6% hits;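 also: NT is the 2HG producing partner of a matched IDH1 knockdown line; nearly all actives have a fitted effect of over 55% in size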
#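 HT-1080-NT fibrosarcoma cells (2HG-overproducing), 750 cells/well in RPMI with 5% FBS, dosed after 2 h and incubated 48 h at 37C. CellTiter-Glo luminescence normalized to DMSO and no-cell wells; concentration-response curves fitted and classed.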
# HepG2 tox – qHTS for Inhibitors of TGF-b: Cytotox Counterscreen | HepG2 CAGA-GFP viability, ATP luminescence, 18 h | Potency, µM (highest dose often 46.1 µM), most hits filed as cytotoxic | 410,000 compounds, 0.76% hits | AID 588856, 2011
#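 HepG2 CAGA-GFP cells (1000/well, DMEM with 1% FBS) received compound, then TGF-beta at 500 pg/mL final, and were incubated 18 hours at 37 degrees C. Viability was read by CellTiter-Glo luminescence. Media-only wells were set as complete cell-killing and DMSO as no toxicity.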
# A number is an active result; i = inactive; ? = inconclusive; nt = no result given. Calls follow the shape of the dose curve; as a rule, active = well fitted curve in the direction sought with a large enough effect; inconclusive = small, poorly fitted or top-dose-only effect, or another doubt; inactive = no such curve, though single readings can be large; an effect the other way counts as inactive or inconclusive.
SMILES,TGFb inhibitor,S2 tox,HT1080 IDH1KD tx,ATXN2 expr inh,HT1080NT lethal,HepG2 tox
Clc1cccc(-c2nc(NCCN3CCOCC3)c3ccccc3n2)c1,i,i,?,i,?,i
Cn1nnnc1Sc1ncnc2scc(-c3ccc[nH]3)c12,?,?,nt,10µM,nt,i
Nc1c(C(=O)Nc2ccc3c(c2)OCCO3)nnn1Cc1cccc(Br)c1,i,?,13µM,i,i,i
CN1C(=O)NC2(O)C(=O)c3ccccc3C12O (stereo not given),i,i,?,i,i,10µM
Cc1ccc(NC(=O)CSc2cn(CC(=O)N3CCOCC3)c3ccccc23)cc1Cl,?,nt,nt,nt,nt,i
COc1ccc(N2CCN(C(=O)C3CCN(S(=O)(=O)c4cnc[nH]4)CC3)CC2)cc1,i,i,nt,i,nt,i
CC(C)c1ccc(NC(=O)[C@H]2O[C@@H]3OC(C)(C)O[C@@H]3[C@H]3OC(C)(C)O[C@H]32)cc1,?,i,nt,i,nt,i
Oc1ccc(Cl)cc1C1C=C(c2ccc3c(c2)OCO3)NC(c2ccc(Cl)cc2)N1 (stereo not given),?,nt,nt,nt,nt,i
CCOc1ccc(NC(=O)Cn2nc(Cc3cccnc3)c3ccccc3c2=O)cc1,?,nt,nt,nt,nt,i
C=CCC[C@@H](Cc1ccc(F)cc1)C(=O)OC[C@@H]1CCCN1C(=O)[C@@H](CC=C)CC(=O)N(CCO)Cc1ccccc1,?,?,?,?,?,12.6µM
CCOC(=O)N1CCN(C(=O)c2cc(-c3ccc(OCC)cc3)nc3ccccc23)CC1,i,?,5µM,i,5µM,i
Cc1ccc(NC(=O)C2CCN(C(=O)c3cnn(-c4ccccc4)c3-n3cccc3)CC2)cc1,11.2µM,i,nt,i,nt,i
CC(C)(C)OC(=O)CN(Cc1ccc(Cl)cc1)Cc1ccc([N+](=O)[O-])s1,nt,nt,nt,i,nt,nt
Cc1ccc(-n2c(SCC(=O)Nc3cccc(Cl)c3)nc3n[nH]c(C)c3c2=N)cc1,1.8µM,nt,nt,nt,nt,13µM
O=C(c1cccc(Cl)c1)N1CCN(c2ccccn2)CC1,i,i,i,i,i,i
Cc1nc2sc(C(=O)Nc3ccc(F)cc3)c(N)c2c(-c2ccc(Br)cc2)c1C(=O)Nc1ccc(Cl)cc1,i,i,nt,i,nt,i
COc1cc(CNC2CCCC2)cc(Cl)c1OCc1ccc(F)cc1,i,?,21µM,?,16µM,i
N#C/C(N=Nc1ccccc1O)=N\Nc1ccccc1O,?,16µM,9.2µM,?,21µM,i
CN1C(=O)C(CC(=O)Nc2ccc(F)cc2)N(CCCc2ccccc2)C1=S (stereo not given),?,?,?,?,21µM,i
C[n+]1c2n(c3ccccc31)N=C(c1ccc(Cl)cc1)CS2,i,i,?,?,?,i
CSCCC(NC(=O)c1ccc([N+](=O)[O-])cc1Cl)C(=O)OCC(=O)NCCCc1ccccc1 (stereo not given),15.8µM,i,i,i,i,i
COc1cccc(CN2CCC(C(=O)Nc3ccc(Oc4cccnc4)cc3)CC2)c1,?,i,i,i,i,i
O=C(CO)[C@@H](O)[C@H](O)[C@H](O)CO,nt,i,nt,nt,nt,nt
CCCC1=C(C(=O)OCC)C(/C=C/c2ccccc2)n2ncnc2N1 (stereo not given),i,i,11µM,i,22µM,i
CCOC(=O)c1ccc(NC(=O)c2c(NCc3cc(OC)ccc3OC)sc3c2CCC3)cc1,i,?,nt,i,nt,i
SMILES,TGFb inhibitor,S2 tox,HT1080 IDH1KD tx,ATXN2 expr inh,HT1080NT lethal,HepG2 tox
Oc1ccccc1C1C=C(c2ccc3c(c2)OCO3)NC(c2cccc(F)c2)N1 (stereo not given),?,nt,nt,nt,nt,17.8µM
Cc1ccc(C#N)c(SCc2ccccc2F)n1,i,i,i,i,i,i
CCc1nc2ccc(C(=O)N3CCN(S(=O)(=O)CC)CC3)cn2c1N(C)CCC(C)C,i,i,i,i,i,3.2µM
Cc1nc2c(-c3ccccc3)c(C)nn2c(C)c1CCC(=O)NCc1ccccc1Cl,i,i,nt,i,nt,i
CC(NC(=S)NCc1ccc(F)cc1)C12CC3CC(CC(C3)C1)C2 (stereo not given),?,i,?,14µM,?,i
Cc1ccc2c(CNCc3cccc(Cl)c3)c(C(=O)O)n(Cc3ccc(F)cc3Cl)c2c1,i,i,nt,i,nt,i
CC(=O)Oc1c(S(=O)(=O)c2ccc(C)cc2)c(C)nn1C(C)(C)C,i,i,i,i,i,i
Cc1ccc(CNc2nc3ccccc3n3c(C)nnc23)cc1,i,i,nt,i,nt,i
COC1=C(N)C(=O)c2nc(-c3nc(C(=O)O)c(C)c(-c4ccc(OC)c(OC)c4O)c3N)ccc2C1=O,0.28µM,2.2µM,0.0082µM,i,0.0092µM,i
Cc1[nH]c2ccccc2c1C(=O)CN(C)c1ccccc1,?,nt,nt,nt,nt,i
COc1ccc(S(=O)(=O)N2CCC(C(=O)N3CCN(C)CC3)CC2)cc1Cl,i,i,i,i,i,i
O=C1c2cccc3c(Cl)ccc(c23)C(=O)N1O,i,i,i,i,7.94µM,i
COC(=O)c1ccc(NC(=O)CCc2c(C)nn(-c3ccc(N4CCCCC4)nn3)c2C)cc1,i,nt,nt,nt,nt,i
COc1cc2c(cc1OC)C(=O)N1[C@H]3c4cc(C)ccc4OC[C@@H]3[C@H](c3ccccc3)[C@]1(C)C(=O)N2,i,i,16µM,i,?,i
CCOC(=O)Nc1ccc2nc(N3CCCCCC3)sc2c1,i,i,8.2µM,nt,?,i
CCN(CC)c1ccc(N=Cc2ccccc2[N+](=O)[O-])cc1,?,?,?,?,i,8.9µM
CCOC(=O)C(=Cc1ccc(Br)cc1)C(=O)OCC,17.8µM,8.91µM,6.51µM,?,20.6µM,14.1µM
Cc1ccc(Cc2c(C3CCCCC3)nc3ccc(Cl)cn23)cc1,?,?,i,i,?,i
c1ccc2sc(-c3cc4c(c(OC5CCOC5)c3)OCCN(Cc3cccn3-c3nccs3)C4)nc2c1 (stereo not given),nt,i,nt,nt,nt,nt
